High-throughput results as filed in PubChem BioAssay.
HCV inh – HCV inhibition. Huh7.5.1 HCVcc-Cre infection, luciferase reporter, 44 h. Potency, µM (titrated, usually from 41.8 µM), inactives show at the highest dose activity change, negative = inhibition, most hits filed as inhibitors. 340,000 compounds, 3.4% hits; note: potency is the fitted concentration of half-maximal effect
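Whole-lifecycle infectious HCVcc-Cre system; cells 1,000/well, compound then virus (~0.5 moi) added 4 h after plating, 44 h culture. Luciferase read 15 sec following 15 min substrate incubation, room temp.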
Pf growth 48h – P. falciparum growth inhibition at 48 hours (one generation); P. falciparum luciferase growth in erythrocytes, 48 h; Potency, µM (titrated, usually from 28.7 µM), without a hit: at the top dose activity change, negative = inhibition, hits mostly inhibitors; 310,000 compounds, 5.9% hits; note: potency is the fitted concentration of half-maximal effect
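Parasite viability was followed by luminescence of a genomically integrated firefly luciferase. Cultures held 0.1% parasitemia at 2% hematocrit (final), incubated under 5% CO2 at 37 C.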
Lassa entry inh – Lassa virus entry inhibition; Lassa virus pseudotype entry inhibition, cell reporter; Potency, µM (series often up to 37.9 µM), for the others: at the top dose activity change, negative = inhibition, actives largely listed as inhibitors; 300,000 compounds, 1.2% hits; calls by dose curve; tested in HEK293 cells; note: potency is the fitted concentration of half-maximal effect; nearly all actives have a fitted effect of over 50% in size
Marburg entry inh – blocks Marburg virus binding to or entry into cells. Marburg virus pseudotyped entry inhibition, cell reporter. Potency, µM (titrated, usually from 37.8 µM), for the others: at the highest dose activity change, negative = inhibition, most hits filed as inhibitors. 300,000 compounds, 1.8% hits. AID 540276; calls by dose curve; tested in HEK293 cells; note: potency is the fitted concentration of half-maximal effect
HCMV antiviral – human cytomegalovirus inhibition. HFF cells, HCMV-luciferase reporter, 72 h; active compounds read low. activity change, negative = inhibition, % at 57.5 µM. 410,000 compounds, 4.5% hits; in the data active = activity change below about -60%; inconclusive = no clear call, values can overlap the other calls; inactive = above about -39%
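Cell-based, HFFs, 1000 cells/well, 16 h 37C; cpds in DMSO + HCMV-luc, MOI 1 PFU/cell; 72 h 37C; OneGlo luminescence after 5 min RT; norm. to buffer vs Salinomycin 10uM.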
Pf growth 96h – P. falciparum growth inhibition at 96 hours; P. falciparum luciferase reporter growth, 96 h; Potency, µM (series often up to 28.7 µM), inactives show at the top dose activity change, negative = inhibition, most hits filed as inhibitors; 320,000 compounds, 6.9% hits; AID 504834; note: potency is the fitted concentration of half-maximal effect
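Readout is luminescence from an integrated firefly luciferase in P. falciparum. Red cells, 2% hematocrit and 0.05% parasitemia final, were cultured with compound through two parasite generations (96 hours) at 37 C, 5% CO2.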
An asterisk follows results filed as active; u = inconclusive; x = no result shown; ! = not active in a repeat; [ ] = remark or other dose. Only some compounds are listed: those with a hit (about 14% of all), similar ones and a draw of the others. Unless noted, calls come from the whole dose curve; as a rule, active = well fitted inhibition curve with a large enough effect; inconclusive = small, poorly fitted or top-dose-only effect, or another doubt; inactive = no such curve, though single readings can be large or run the other way. % is set by controls: 0 for no effect and ±100 for the full control effect.

SMILES	HCV inh	Pf growth 48h	Lassa entry inh	Marburg entry inh	HCMV antiviral	Pf growth 96h
Cc1ccc(CNC(=O)c2nnn(CC(=O)Nc3cccc(C)c3C)c2N)cc1	4%	7%	-1%[46.1 µM]	16%[46.1 µM]	-32	9%
Cc1cccc(NC(=O)CSc2nc3ccccc3nc2N2CCC(C)CC2)c1	x	x	u	1.1µM*	-88*	x
COc1ccc(N(CC(=O)Nc2cc(C)on2)S(=O)(=O)c2ccc(Cl)cc2)cc1	14%	x	-16%	0%[46.1 µM]	-1	18%
CCOC(=O)c1c(NC(=O)/C=C/c2ccc(OCC)c(OC)c2)sc2c1CCC2	x	x	4%[46.1 µM]	9%[46.1 µM]	10	x
COc1ccccc1CNC(=O)Cn1ccsc1=N	6%	5%	11%[46.1 µM]	-14%[46.1 µM]	56	11%
CCC(=O)N(Cc1c(C)nn(-c2ccccc2)c1Cl)c1ccc(Cl)cc1	u	10µM*	u	-41%	u	3%
Cc1ccc(C2C3=C(CC(C)(C)CC3=O)OC3=C2C(=O)CC(C)(C)C3)cc1	11%	10µM*	u	-7%[46.1 µM]	-20	-6%
COc1ccccc1Cn1nnc2c(=O)[nH]c(C3CCN(C(=O)c4ccccc4Cl)CC3)nc21	-16%	9.3µM*	u	0%	10	3%
COc1cccc(Nc2nc(-c3cccs3)nc3ccccc23)c1	u	29%	u	u	38	-72%
O=C(CC1CCCC1)N1CCN(S(=O)(=O)c2cccc(Br)c2)CC1	x	x	x	x	15	x
CCOCCN1CCN(c2c(C)c(C)nc3cc(-c4cc(OC)cc(OC)c4)nn23)CC1	u	x	-32%	-1%	-84*	-10%
O=C(Nc1ccccc1C(=O)NCCCN1CCOCC1)c1ccc(F)cc1	14%	13%	x	x	5	11%
COc1ccc(-c2cc3cc(OC)c(OC)cc3cn2)cc1	u	x	x	x	45	x
COCCCNC(=O)C1CCN(c2nn3cc(-c4ccc(F)cc4)nc3s2)CC1	x	x	21%[46.1 µM]	x	0	x
CCOC(=O)[C@H]1[C@H]2COc3ccc(Br)cc3[C@@H]2N2C(=O)CN(Cc3ccc(C)cc3)C(=O)[C@@]12C	-17%	15µM*	x	x	-14	u
c1ccc(-n2cnnn2)cc1	x	-9%	x	x	x	-16%
O=C(O)c1cc(NCc2cccs2)ccc1N1CCOCC1	11%	18%	-11%	u	17	-17%
Clc1ccc(/C=C/c2nc3ccccc3[nH]2)c(Cl)c1	u	9%	10µM*	u	-5	-70%
O=C(c1ccc(Br)o1)N1CCN(c2ccccn2)CC1	-9%	-27%	-6%	-5%	-8	2%
CC1CCc2nc(NC(=O)c3cc(C(C)(C)C)nn3C)sc2C1 (stereo not drawn)	-1%	u	x	x	23	8.3µM*
Cc1ccc2nc(N3CCN(c4ccccc4)CC3)c3nnnn3c2c1	x	x	19%[46.1 µM]	x	-26	x
O=C(N/N=C/c1ccc(-c2cccc([N+](=O)[O-])c2)o1)[C@H]1C[C@@H]1c1ccccc1	u	-5%	4µM*	4%	u	3%
COc1cc(C(=O)NCC(c2cccs2)N(C)C)cc(Cl)c1OC(C)C (stereo not drawn)	u	7%	u	-38%	-61*	-3%
COc1ccc(N2CCN(C(=O)CCCOc3cc(=O)n(C)c4ccccc34)CC2)cc1	-11%	u	9%	u	136	12µM*
COc1ccccc1N1CCN(Cc2nc(N)nc(Nc3ccc(C)c(Cl)c3)n2)CC1	11µM*	u	u	-41%	-17	u
SMILES	HCV inh	Pf growth 48h	Lassa entry inh	Marburg entry inh	HCMV antiviral	Pf growth 96h
COc1cccc(OC)c1C(=O)Nn1c(-c2cccc(C)c2)nc2ccccc2c1=O	-27%	-22%	-24%	u	-26	u
COc1ccccc1N(CC(=O)NCCSCc1ccccc1)S(=O)(=O)c1ccc(C)cc1	25µM*	u	u	u	-63*!	2.6µM*
CCOc1ccc(-n2nc(CO)c(C(=O)NCC(c3ccccc3)c3ccccc3)n2)cc1	x	x	-5%[46.1 µM]	-1%[46.1 µM]	23	x
O=C(NCc1ccccc1)c1csc(-c2cccnc2)n1	-8%	9.3µM*	u	-9%	-39	31%
Cc1ccc(-c2csc3nc(=O)c(C)nn23)cc1	-4%	31%	u	-9%	-3	5.2µM*
COc1cccc(CNC(=O)C2CCN(S(=O)(=O)c3ccc4c(c3)CC(C)N4C(C)=O)CC2)c1 (stereo not drawn)	-12%	u	x	x	17	u
COCCN(CCOC)Cc1cc(=O)oc2cc(C)cc(C)c12	x	x	u	x	-16	x
C[C@H]1[C@@H](NC(=O)Nc2ccc(C(F)(F)F)cc2)CC[C@@]23CCCN2C(=O)CCC[C@@H]13	x	x	x	x	-27	x
CCOC(=O)c1ccc(N2CCCCC2)c(NS(=O)(=O)c2ccc(C)cc2)c1	u	2.3µM*	u	7.9µM*	-86*	1µM*
Cc1ccc([N+](=O)[O-])cc1-c1ccc(/C=N/NC(=O)c2cc3c(ccc4ccccc43)o2)o1	u	x	14%	22%	-29	41%
COc1ccc(C(C(=O)Nc2ccc(C(C)C)cc2)N(Cc2ccco2)C(=O)CC2NC(=O)NC2=O)cc1 (stereo not drawn)	u	1.5µM*	u	u	-40	u
COC(=O)[C@]1(C)N[C@H](c2ccc(-c3cccc(Cl)c3)c(OC)c2)[C@@H]2C(=O)N(C)C(=O)[C@@H]21	11%	x	x	x	u	x
CCC(Sc1nc(N)cc(N)n1)C(=O)O (stereo not drawn)	-9%	x	1%	u	43	3.3µM*
Fc1cc(F)c(C2SCCN2C(=S)Nc2cccc(C(F)(F)F)c2)c(F)c1 (stereo not drawn)	-18%	u	-9%	-24%[46.1 µM]	-1	2.9µM*
O=S(=O)(c1ccc(NC(=S)N/N=C/c2ccc(N3CCOCC3)cc2)cc1)N1CCOCC1	11%	-22%	u	-5%	-6	5.9µM*
